This note sets out measurements from PubChem BioAssay (NCI).

The panel holds about 83,000 compounds, 20% with a hit somewhere; the sample as a whole holds those more often.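 Testing used 96-well plates and a 48-hour single-concentration exposure. Example: -40 means 40% of the starting cells died.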 A number with no mark means an inactive call. Calls of active or inactive are those of the source. How the source made its calls: active means growth percent below 10; inactive means the rest.

Holding throughout (test): NCI-60 one-dose screen, 48 h (100 = growth as untreated, 0 = no growth, -100 = all killed)
Holding throughout (settings): 10 µM unless noted

Assay [1] deals with HCT-15 colon.
The subject of assay [2] is HT29 colon.
Assay [3] has as its system SNB-75 CNS.
The subject of assay [4] is SNB-19 CNS.
For assay [5], the system named is U251 CNS.
The test system of assay [6] is PC-3 prostate.
Assay [7] relates to SK-MEL-5 melanoma.
Assay [8] concerns UACC-62 melanoma.
The test system of assay [9] is LOX IMVI melanoma.
The test system of assay [10] is SK-MEL-28 melanoma.
In assay [11] the test system is SK-MEL-2 melanoma.
Assay [12] concerns EKVX NSCLC.
Assay [13] relates to SN12C renal.
Assay [14] has as its system UO-31 renal.
The test system of assay [15] is TK-10 renal.
Assay [16] relates to ACHN renal.
For assay [17], the system named is CAKI-1 renal.
Assay [18] relates to CCRF-CEM leukemia.
Assay [19] relates to MOLT-4 leukemia.

On to `COc1cccc(-c2cc(C(=O)Nc3ccc(/C=C/c4ccc(OC5CCN(C)CC5)cc4)cc3)ccc2OC)c1`, for which the growth in [1] is -61.8% (active); in assay [2] it was -60.1% (active); in assay [3], -50.3% (active); in assay [4], -11.1% (active); in [5], -92.6% (active); in [6] it was 8.53% (active). Also, the growth in [7] is 96%; in assay [8] it was 69.6%; in assay [9] it was -86.9% (active); in assay [10], 41.7%; in assay [11], 98.5%; in [12] it was 27.2%. The growth in [13] is -78.3% (active); in assay [14], 37.7%; in assay [15], 1.81% (active); in [16], 60.1%; in [17], 109%; in assay [18], -10.8% (active). The growth in [19] is -36.4% (active).

Consider `CCOC(=O)c1ccc2c(c1)ncn2-c1ccc(NC(=O)Nc2cccc(C)c2)cc1`, for which the growth is 13.6% in assay [1]; 49.1% in [2]; 87.6% in assay [3]; 49.8% in assay [4]; 46.1% in assay [5]; 67.4% in [6]. Further, the growth in assay [7] was 83.2%; in assay [8], 71.3%; in assay [9], 5.37% (active); in assay [10], 88.7%; in [11] it was 85.4%; in assay [12], 84.7%. Moreover, the growth was 69.6% in assay [13]; 66.6% in assay [14]; 123% in [15]; 66.7% in assay [16]; 74.6% in assay [17]; 45.8% in assay [18]. In addition, the growth in assay [19] is 43.2%.

On to `NC(=NCc1ccccc1)C(N=Nc1ccccc1)C(=O)NCc1ccccc1` (configuration not stated), for which the growth in assay [1] is 49.1%; in assay [2] it was 18.3%; in [3] it was 96.9%; in assay [4], 63.4%; in assay [5] it was 26.7%; in assay [6] it was 62.7%. The growth was 103% in assay [7]; 76.6% in assay [8]; 42.7% in assay [9]; 106% in assay [10]; 107% in [11]; 82.5% in [12]. In addition, the growth in [13] was 58.6%; in [14] it was 68.3%; in [15], 69.6%; in assay [16], 92.1%; in assay [17], 54%; in assay [18], 76%. In addition, the growth in assay [19] was 61%.

For the compound `O=S(=O)(NCCNc1nccc(-c2c(-c3cccc(F)c3)nc3sccn23)n1)c1ccc(Br)cc1`, the growth is 29.2% in assay [1]; 28.2% in [2]; 75.3% in assay [3]; 59.3% in assay [4]; 53.4% in assay [5]; 51% in assay [6]. The growth in assay [7] was 31.5%; in assay [8] it was 35.8%; in assay [9], 38.5%; in [10], 69.1%; in assay [11] it was 71.7%; in [12], 59.5%. In addition, the growth in assay [13] was 42.9%; in assay [14] it was 21.2%; in assay [15], 68.8%; in [16], 30.2%; in assay [17], 35.1%; in assay [18], 51%. Also, the growth in assay [19] is 35.7%.

Regarding `Cc1ccc(-c2[nH][nH]c(=O)c2-c2nc3ccccc3s2)cc1`, the growth is 99.1% in [1]; 104% in assay [2]; 79.4% in [3]; 97.9% in assay [4]; 103% in assay [5]; 96.9% in [6]. In addition, the growth in assay [7] was 102%; in [8], 95.9%; in [9], 95.7%; in [10] it was 111%; in assay [11] it was 108%; in [12], 97.4%. Further, the growth in assay [13] was 98.7%; in assay [14], 78.7%; in assay [15], 107%; in assay [16], 97.3%; in assay [17] it was 88.7%; in assay [18] it was 93.3%. Also, the growth in assay [19] was 100%.

In the case of `O=S(=O)(NCCNc1nccc(-c2c(-c3cccc(O)c3)nc3occn23)n1)c1cccc(F)c1`, the growth in assay [1] was 95.5%; in assay [2], 51.2%; in assay [3] it was 80.6%; in assay [4], 102%; in assay [5] it was 98.3%; in assay [6], 86.8%. Also, the growth in assay [7] is 46.4%; in assay [8], 14%; in assay [9] it was 64.8%; in assay [10], 50.1%; in [11], 61.1%; in assay [12], 97.1%. Besides, the growth in assay [13] is 76.6%; in assay [14], 92.7%; in assay [15], 136%; in assay [16], 78%; in [17], 71.6%; in assay [18], 91.7%. The growth in assay [19] was 93%.

Consider `COc1cc(/C(C)=C(\c2ccc(Cl)cc2)c2ccc(OCCN3CCCC3)cc2)ccc1F`, for which the growth is 7.9% (active) in [1]; 8.92% (active) in assay [2]; 84.2% in assay [3]; 79.8% in assay [4]; 46.1% in assay [5]; 53% in assay [6]. In addition, the growth in assay [7] is 49.9%; in [8], 58%; in assay [9], 46%; in assay [10], 69.3%; in [11], 98.8%; in [12], 74%. The growth in assay [13] is 70.2%; in [14], 39.7%; in [15] it was 69.3%; in assay [16] it was 83.1%; in assay [17], 65.2%; in assay [18], 37.6%. In addition, the growth in [19] is 32.6%.

Take `CC1(C)CC[C@]23CC[C@]4(C)[C@H](CC[C@@H]5[C@@]6(C)CCCNC(C)(C)[C@@H]6CC[C@]54C)[C@H]2[C@H]1OC3`: the growth in assay [1] is -63.7% (active); in assay [2] it was -49.4% (active); in assay [3], 3.81% (active); in assay [4], -20.2% (active); in assay [5] it was -75.6% (active); in [6] it was -10.7% (active). Moreover, the growth was -7.69% (active) in assay [7]; -51.1% (active) in [8]; -94.9% (active) in assay [9]; 27.7% in [10]; 10.5% in assay [11]; 23.2% in assay [12]. The growth in assay [13] was 17.7%; in assay [14], 2.86% (active); in assay [15], 0.422% (active); in assay [16], -88.3% (active); in assay [17], -92% (active); in assay [18] it was -6.07% (active). Also, the growth in [19] is -32.7% (active).
